For the assay, the system named is P. falciparum stage V gametocytes. Details: BacTiter-Glo ATP luminescence viability of purified stage V gametocytes in 384-well plates, per cent inhibition versus DMSO. The settings on record: 48 h, 5 µM, inhibitor.

Like-named read-outs stand apart in the source and are kept apart here. Out of some 13,000 compounds screened, about 3,200 (25%) showed an effect of 50% or more. The list shows a part of the results.

In the case of `Cc1cccc2[nH]c(-c3cccc(-c4ccc(NC(=O)C(C)(C)c5ccccn5)cc4)c3)nc12` [TCMDC-137053], the “% Inhibition” value came to 15.43%. For `CNC(=O)C(NC(=O)c1ccccc1C(=O)OC)c1ccccc1` (stereo not drawn) [TCMDC-137226], the “% Inhibition” value is 6.158%. For `NC1CCN(Cc2cccc(-c3ccc(-c4nc5ccccc5[nH]4)cc3)c2)C1` (stereo not shown) [TCMDC-133846], the “% Inhibition” value is 28.29%. Same read-out and setting: under `CCOc1cc(C(=O)NC2CC(C)(C)N(C)C(C)(C)C2)ccc1-c1nc2cc(Cl)c(Cl)cc2[nH]1` [TCMDC-140058] stands 24.71%; under `CCN(CCC1(c2ccc(Cl)c(Cl)c2)CN(C(=O)c2cc(OC)c(OC)c(OC)c2)CCO1)C1CC2c3ccccc3CC21` (stereo not drawn) [TCMDC-135570], -88.52%; under `CC(C)NCc1ccc(-c2cccc(NC(=O)c3cccc(C#N)c3)c2)cc1` [TCMDC-132649], 48.87%. Still for that read-out and setting: the figure for `CN(Cc1cccc(O)c1)C1CCN(c2cc(NC(=O)c3ccc(F)cc3)ccn2)C1` (stereo not drawn) [TCMDC-134955] is -27.34%; for `Cc1[nH]c(C)c(-c2ccc(/C=C/c3ccccn3)cc2)c(=O)c1Cl` [TCMDC-135787] it is 58.19%; for `COc1ccc2nccc([C@@H](O)CN3CCC(NCCOc4ccc(F)cc4Cl)CC3)c2c1` [TCMDC-140660] it is 20.67%. On the same count and under the same terms, under `CNCc1ccc2nc(-c3coc(Cc4cc(Cl)ccc4OCC(C)C)n3)[nH]c2c1` [TCMDC-136808] stands 13.07%; under `OCCN1CCN(Cc2ccc(-c3ccc(-c4nc5ccc(F)cc5[nH]4)cc3)cc2)CC1` [TCMDC-133030], -14.7%. Consider `CCOc1ccc(Nc2ccc3nonc3c2S(=O)(=O)Nc2ccc(OCC)cc2)cc1` [TCMDC-138325], for which the “% Inhibition” value is -11.05%. Regarding `CC(Cc1ccc(NC(=O)[C@@H](C)NCCc2cccc(Cl)c2)cc1)NCCc1cccc(Cl)c1` (stereo partly shown) [TCMDC-139831], the “% Inhibition” value amounted to 101.6%.

For `Cc1[nH]nc2cc(Nc3ccnc(Nc4cccc(CN5CCOCC5)c4)n3)ccc12` [TCMDC-138632], the “% Inhibition” value is 3.491%.

For the molecule `O=C(NC1CC1)c1ccc(N2CCC(Oc3ccc(F)cc3)CC2)nc1` [TCMDC-134053], the “% Inhibition” value is reported as 8.582%. Same read-out and setting: the figure for `Cc1ccc2c(C3=CCN(CCCCC4(C)C(=O)Nc5ccccc54)CC3)c(C)[nH]c2c1` (stereo not shown) [TCMDC-141006] is -63.83%. For `COc1ccc(-c2cccc(NC(=O)c3cccc(Cl)c3)c2)cc1CN1CCCC1` [TCMDC-132615], the “% Inhibition” value worked out at 79.62%. Consider `O=C(Cc1cnc[nH]1)Nc1cccc(-c2cccc(-c3nc4ccccc4[nH]3)c2)c1` [TCMDC-136940], for which the “% Inhibition” value came to -12.56%. For the molecule `CCC(=O)OC(CCN(CC)CC)(c1ccccc1)c1ccccc1` [TCMDC-131415], the “% Inhibition” value is given as 15.82%. As to `CC1(C)N=C(N)N=C(N)N1OCCNCc1ccc(Cl)cc1` [TCMDC-131628], the “% Inhibition” value was 11.83%. With `N#Cc1c(N)n(CCc2ccc(F)cc2)c2nc3ccccc3nc12` [TCMDC-125779], the “% Inhibition” value is on record as 44.22%. With `Cc1nc(Nc2cc(Cl)ccc2O)nc(Nc2cc(Cl)ccc2O)c1[N+](=O)[O-]` [TCMDC-125765], the “% Inhibition” value is -25.8%. Same read-out and setting: under `COc1ccc2nccc(N3CCN(CCNCc4ccc5c(n4)NC(=O)CS5)CC3)c2c1.Cl` [TCMDC-141962] stands 5.259%. `Cc1c(C)c2c(c(C)c1O)CC[C@](C)(C(=O)NC1CCC(CN3CCC(c4c[nH]c5ccccc45)CC3)CC1)O2` (stereo partly shown) [TCMDC-139895]: the “% Inhibition” value (% Inhibition) is given as -20.01%. As for `Cc1[nH]c(C)c(-c2ccc(-c3ccc(Cl)cc3)nc2)c(=O)c1Br` [TCMDC-136159], the “% Inhibition” value worked out at 67.06%. As to `COc1ccc(Cl)cc1NC(=O)Nc1ccc2c(c1)CCN(C1CCC1)CC2` [TCMDC-136006], the “% Inhibition” value is reported as 9.191%. On to `Cc1ccccc1-c1nc2c(CN3CCC(O)(c4ccccc4)CC3)c(O)ccc2[nH]1` [TCMDC-136533], for which the “% Inhibition” value is given as 40.24%. Same read-out and setting: the figure for `CCCCNC(=O)c1[nH]c2c(NC(=O)COc3ccccc3)cccc2c1-c1cccc(NC(=O)C(N)CO)c1` (stereo not shown) [TCMDC-140060] is -98.74%; for `Cn1cncc1-c1ccc2ncnc(Nc3ccc(OCc4ccccc4)cc3)c2c1` [TCMDC-137504] it is -32.31%. Still for that read-out and setting: under `N#Cc1ccccc1S(=O)(=O)N1CCCC(CNC(=O)[C@H](CC2CCCCC2)NC(=O)c2cc3ccccc3s2)C1` (stereo partly drawn) [TCMDC-136558] stands -3.694%; under `CCc1ccc(CN2CCC(CNC(=O)c3cc(-c4cccc(C(F)(F)F)c4)cs3)C2)cc1` (stereo not drawn) [TCMDC-134430], 102.1%; under `O=C(Nc1ccccc1)N(Cc1ccccc1-c1cccc(CNCCc2ccccc2)c1)C1CCN(Cc2ccccc2)CC1` [TCMDC-140580], 102.3%. Same read-out and setting: the figure for `c1ccc(CCNCc2cccc(-c3ccc(CNc4ccc5ncccc5c4)cc3)c2)cc1` [TCMDC-140724] is 87.5%; for `CC(=O)C1(c2ccccc2)CCN(CCC2(c3ccc(Cl)c(Cl)c3)CN(C(=O)C3CCCC3)CCO2)CC1` (stereo not shown) [TCMDC-135325] it is -42.49%; for `CC(CN(C)C)C(=O)Nc1cccc(-c2cccc(-c3nc4ccc(F)cc4[nH]3)c2)c1` (stereo not shown) [TCMDC-137104] it is -36.15%.

Consider `Cc1cccc2[nH]c(-c3cccc(-c4ccc(NC(=O)c5ccoc5)cc4)c3)nc12` [TCMDC-136847], for which the “% Inhibition” value is listed as 83.68%.

Regarding `CC(Cc1ccc(OCCCCOc2ccccc2)cc1)NCCC1CCCN1C` (stereo not shown) [TCMDC-140017], the “% Inhibition” value is given as 116.2%. With `COc1ccc(C2(CNCC(O)c3cccc([N+](=O)[O-])c3)CCCC2)cc1OC` (stereo not drawn) [TCMDC-123699], the “% Inhibition” value is given as 30.43%.

Turning to `Cc1c(C)c2c(c(C)c1O)CC[C@](C)(C(=O)NC1CCC(CN3CCC(c4c[nH]c5ccccc45)CC3)CC1)O2` (stereo partly shown) [TCMDC-139890], the “% Inhibition” value (% Inhibition) is reported as -54.12%.

In the case of `COc1cc2nc(N3CCC(CNC(=O)/C=C/c4ccccc4F)CC3)nc(N)c2cc1OC.Cl` [TCMDC-138163], the “% Inhibition” value was 35.62%. In the case of `CCCCCOc1ccc(C(=NC)N(CCCCC)CCCCC)c2ccccc12` [TCMDC-137703], the “% Inhibition” value came to 109.8%. With `CCNC[C@H]1CCCN1CCOc1ccc(-n2cnc3cc(-c4ccc(Cl)cc4)sc3c2=O)cc1OC` [TCMDC-134841], the “% Inhibition” value is recorded as 68.56%. Still for that read-out and setting: under `C=CCOc1cccc2c1CCN(CCN1CCC(NC(=O)c3ccc(-c4ccc(Cl)cc4)cc3)CC1)C2` [TCMDC-135633] stands -61.81%.

Values taken from article PMC4552634, “A New Set of Chemical Starting Points with Plasmodium falciparum Transmission-Blocking Potential for Antimalarial Drug Discovery” (PLoS ONE, 2015).
